In PubChem BioAssay (Tox21):
Results filed as inconclusive are left out. Entries that show only a call come without a potency. Activity calls are given as the source filed them. Unless noted, calls come from the whole dose curve.

target: Progesterone receptor (Homo sapiens) (UniProt P06401); assay: qHTS assay to identify small molecule antagonists of the progesterone receptor (PR) signaling pathway (AID 1346795; active = well fitted inhibition curve with a large enough effect in the signal ratio in the repeat runs, not every such curve was filed as active; the % refers to the signal ratio; note: potency is the fitted concentration of half-maximal effect); conditions: PR-UAS-bla HEK293T, beta-lactamase FRET ratio, 16 h; series mostly up to 92.4 µM
Summary of the method: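 Inhibition of R5020-induced (1 nM final) beta-lactamase reporter signal in PR-UAS-bla HEK293T cells was scored by FRET fluorescence after overnight (16 hr) compound treatment.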

Progesterone receptor (Homo sapiens), sequence (P06401 whole entry, looked up): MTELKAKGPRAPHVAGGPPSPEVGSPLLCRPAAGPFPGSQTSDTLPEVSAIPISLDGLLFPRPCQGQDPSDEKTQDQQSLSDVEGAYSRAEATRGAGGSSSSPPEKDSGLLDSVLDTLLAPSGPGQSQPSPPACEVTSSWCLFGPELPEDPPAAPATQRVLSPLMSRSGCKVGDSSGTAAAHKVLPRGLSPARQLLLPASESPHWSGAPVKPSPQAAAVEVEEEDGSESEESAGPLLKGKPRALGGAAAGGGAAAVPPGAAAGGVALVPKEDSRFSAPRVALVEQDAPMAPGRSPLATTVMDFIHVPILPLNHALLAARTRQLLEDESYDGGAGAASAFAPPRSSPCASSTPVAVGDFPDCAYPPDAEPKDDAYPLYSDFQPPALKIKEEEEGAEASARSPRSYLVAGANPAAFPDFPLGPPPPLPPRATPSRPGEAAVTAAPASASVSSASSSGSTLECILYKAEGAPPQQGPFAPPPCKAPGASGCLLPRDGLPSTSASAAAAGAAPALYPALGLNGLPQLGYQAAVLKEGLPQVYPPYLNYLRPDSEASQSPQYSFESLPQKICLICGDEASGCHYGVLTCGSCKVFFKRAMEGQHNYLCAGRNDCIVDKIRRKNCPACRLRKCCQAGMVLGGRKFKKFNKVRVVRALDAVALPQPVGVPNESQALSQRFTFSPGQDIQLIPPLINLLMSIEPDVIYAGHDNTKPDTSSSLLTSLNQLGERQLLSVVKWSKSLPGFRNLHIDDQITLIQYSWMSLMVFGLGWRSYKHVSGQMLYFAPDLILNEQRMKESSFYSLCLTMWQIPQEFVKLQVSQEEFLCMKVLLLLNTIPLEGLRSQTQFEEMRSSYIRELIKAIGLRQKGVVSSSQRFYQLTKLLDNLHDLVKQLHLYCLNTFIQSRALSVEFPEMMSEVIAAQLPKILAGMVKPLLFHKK

Row | Structure (SMILES) | Potency
1 | CN(C)c1cccc(O)c1 | inactive
2 | CS(=O)(=O)Nc1ccc([N+](=O)[O-])cc1Oc1ccccc1 | inactive
3 | CCCCCCCCC | inactive
4 | OC1CCCC1 | inactive
5 | NS(=O)(=O)c1cc2c(cc1Cl)NC=NS2(=O)=O | inactive
6 | Nc1c(S(=O)(=O)O)cc(Br)c2c1C(=O)c1ccccc1C2=O | inactive
7 | OCCOCCOCCOCCO | inactive
8 | CC(C)(N=C=O)c1cccc(C(C)(C)N=C=O)c1 | inactive
9 | CCC(C)C=O (centres undefined) | inactive
10 | CCOC(=O)/C=C\C(=O)OCC | inactive
11 | C=C(C)C(=O)OCCC[Si](OC)(OC)OC | inactive
12 | CC(C)(C)C1CCC(O)CC1 (centres undefined) | inactive
13 | ClC1=C(Cl)C(Cl)(Cl)C(Cl)=C1Cl | inactive
14 | Cc1cc(=O)[nH]c(C(C)C)n1 | inactive
15 | CCCCCC/C=C/CCCCCCCC(=O)O | inactive
16 | Cc1ccc(N)c(S(=O)(=O)O)c1 | inactive
17 | CC1Cc2ccccc2N1NC(=O)c1ccc(Cl)c(S(N)(=O)=O)c1 (centres undefined) | inactive
18 | CC1(C)CC(N=C=O)CC(C)(CN=C=O)C1 (centres undefined) | inactive
19 | CC(C)Cc1ccccc1 | inactive

Row | Structure (SMILES) | Potency
20 | Cc1ccc(C)c(C)c1 | inactive
21 | CCCCCCC(C)(C)S | inactive
22 | Oc1ccc(OCc2ccccc2)cc1 | 18.9 µM (active)
23 | O=S(=O)(O)c1cc(S(=O)(=O)O)c2c(N=Nc3ccccc3)c(O)ccc2c1 | inactive
24 | O=C1O[C@H](CO)[C@@H](O)[C@H](O)[C@H]1O | inactive
25 | C[C@@H]1O[C@@H](OC[C@H]2O[C@@H](Oc3c(-c4ccc(O)c(O)c4)oc4cc(O)cc(O)c4c3=O)[C@H](O)[C@@H](O)[C@@H]2O)[C@H](O)[C@H](O)[C@H]1O | inactive
26 | O=S(=O)(O)CCS | inactive
27 | O=C(Oc1ccccc1)c1ccc(O)cc1 | 61.1 µM (active)
28 | CC1=CC[C@H]2C[C@@H]1C2(C)C | inactive
29 | O=[N+]([O-])c1cccc(Cl)c1 | inactive
30 | O=C(O)c1cc(-c2ccccc2)nc2ccccc12 | inactive
31 | C=C(C)C(=O)OCCCCCCCCCCCC | inactive
32 | CNC[C@H](O)[C@@H](O)[C@H](O)[C@H](O)CO | inactive
33 | CCCCCCCCCC(=O)O | inactive
34 | CCCCC(CC)COC(C)=O (centres undefined) | inactive
35 | O=[N+]([O-])C(CO)(CO)CO | inactive
36 | CC1=C(/C=C/C(C)=C/C=C/C(C)=C/CO)C(C)(C)CCC1 | inactive
37 | C=C(C#N)C(=O)OCC | inactive
38 | CC(C)(CO)COC(=O)C(C)(C)CO | inactive

system: not listed separately; assay: qHTS assay to identify small molecule antagonists of the progesterone receptor (PR) signaling pathway - cell viability counter screen (AID 1346798; active = well fitted cell-killing curve with a large enough effect in the repeat runs; note: nearly all actives have a fitted effect of over 50% in size); conditions: PR-UAS-bla HEK293T viability, CellTiter-Glo luminescence, 16 h; series mostly up to 92.4 µM
Summary of the method: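 ATP content as viability readout: CellTiter-Glo luminescence, 30 min room temperature, in PR-UAS-bla HEK293T cells after 16 hr compound/R5020 treatment at 37C and 5% CO2.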

Row | Structure (SMILES) | Potency
39 | CN(C)c1cccc(O)c1 | inactive
40 | CS(=O)(=O)Nc1ccc([N+](=O)[O-])cc1Oc1ccccc1 | inactive
41 | CCCCCCCCC | inactive
42 | OC1CCCC1 | inactive
43 | NS(=O)(=O)c1cc2c(cc1Cl)NC=NS2(=O)=O | inactive
44 | Nc1c(S(=O)(=O)O)cc(Br)c2c1C(=O)c1ccccc1C2=O | inactive
45 | OCCOCCOCCOCCO | inactive
46 | CC(C)(N=C=O)c1cccc(C(C)(C)N=C=O)c1 | inactive
47 | CCC(C)C=O (centres undefined) | inactive
48 | CCOC(=O)/C=C\C(=O)OCC | inactive
49 | C=C(C)C(=O)OCCC[Si](OC)(OC)OC | inactive
50 | CC(C)(C)C1CCC(O)CC1 (centres undefined) | inactive
51 | ClC1=C(Cl)C(Cl)(Cl)C(Cl)=C1Cl | inactive
52 | Cc1cc(=O)[nH]c(C(C)C)n1 | inactive
53 | CCCCCC/C=C/CCCCCCCC(=O)O | inactive
54 | Cc1ccc(N)c(S(=O)(=O)O)c1 | inactive
55 | CC1Cc2ccccc2N1NC(=O)c1ccc(Cl)c(S(N)(=O)=O)c1 (centres undefined) | inactive
56 | CC1(C)CC(N=C=O)CC(C)(CN=C=O)C1 (centres undefined) | inactive
57 | CC(C)Cc1ccccc1 | inactive

Row | Structure (SMILES) | Potency
58 | Cc1ccc(C)c(C)c1 | inactive
59 | CCCCCCC(C)(C)S | inactive
60 | Oc1ccc(OCc2ccccc2)cc1 | inactive
61 | O=S(=O)(O)c1cc(S(=O)(=O)O)c2c(N=Nc3ccccc3)c(O)ccc2c1 | inactive
62 | O=C1O[C@H](CO)[C@@H](O)[C@H](O)[C@H]1O | inactive
63 | C[C@@H]1O[C@@H](OC[C@H]2O[C@@H](Oc3c(-c4ccc(O)c(O)c4)oc4cc(O)cc(O)c4c3=O)[C@H](O)[C@@H](O)[C@@H]2O)[C@H](O)[C@H](O)[C@H]1O | inactive
64 | O=S(=O)(O)CCS | inactive
65 | O=C(Oc1ccccc1)c1ccc(O)cc1 | inactive
66 | CC1=CC[C@H]2C[C@@H]1C2(C)C | inactive
67 | O=[N+]([O-])c1cccc(Cl)c1 | inactive
68 | O=C(O)c1cc(-c2ccccc2)nc2ccccc12 | inactive
69 | C=C(C)C(=O)OCCCCCCCCCCCC | inactive
70 | CNC[C@H](O)[C@@H](O)[C@H](O)[C@H](O)CO | inactive
71 | CCCCCCCCCC(=O)O | inactive
72 | CCCCC(CC)COC(C)=O (centres undefined) | inactive
73 | O=[N+]([O-])C(CO)(CO)CO | inactive
74 | CC1=C(/C=C/C(C)=C/C=C/C(C)=C/CO)C(C)(C)CCC1 | inactive
75 | C=C(C#N)C(=O)OCC | inactive
76 | CC(C)(CO)COC(=O)C(C)(C)CO | inactive

system: not listed separately; assay: qHTS assay to identify small molecule agonists of the progesterone receptor (PR) signaling pathway - cell viability counter screen (AID 1346799); conditions: PR-UAS-bla HEK293T viability, CellTiter-Glo luminescence, 16 h; series mostly up to 92.4 µM; note: nearly all actives have a fitted effect of over 45% in size
Summary of the method: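 Cytotoxicity in PR-bla HEK293T cells: 16 h compound, 37C; CellTiter-Glo added post-FRET read; luminescence after 30 min RT.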

Row | Structure (SMILES) | Potency
77 | CN(C)c1cccc(O)c1 | inactive
78 | CS(=O)(=O)Nc1ccc([N+](=O)[O-])cc1Oc1ccccc1 | inactive
79 | CCCCCCCCC | inactive
80 | OC1CCCC1 | inactive
81 | NS(=O)(=O)c1cc2c(cc1Cl)NC=NS2(=O)=O | inactive
82 | Nc1c(S(=O)(=O)O)cc(Br)c2c1C(=O)c1ccccc1C2=O | inactive
83 | OCCOCCOCCOCCO | inactive
84 | CC(C)(N=C=O)c1cccc(C(C)(C)N=C=O)c1 | inactive
85 | CCC(C)C=O (centres undefined) | inactive
86 | CCOC(=O)/C=C\C(=O)OCC | inactive
87 | C=C(C)C(=O)OCCC[Si](OC)(OC)OC | inactive
88 | CC(C)(C)C1CCC(O)CC1 (centres undefined) | inactive
89 | ClC1=C(Cl)C(Cl)(Cl)C(Cl)=C1Cl | inactive
90 | Cc1cc(=O)[nH]c(C(C)C)n1 | inactive
91 | CCCCCC/C=C/CCCCCCCC(=O)O | inactive
92 | Cc1ccc(N)c(S(=O)(=O)O)c1 | inactive
93 | CC1Cc2ccccc2N1NC(=O)c1ccc(Cl)c(S(N)(=O)=O)c1 (centres undefined) | inactive
94 | CC1(C)CC(N=C=O)CC(C)(CN=C=O)C1 (centres undefined) | inactive
95 | CC(C)Cc1ccccc1 | inactive

Row | Structure (SMILES) | Potency
96 | Cc1ccc(C)c(C)c1 | inactive
97 | CCCCCCC(C)(C)S | inactive
98 | Oc1ccc(OCc2ccccc2)cc1 | inactive
99 | O=S(=O)(O)c1cc(S(=O)(=O)O)c2c(N=Nc3ccccc3)c(O)ccc2c1 | inactive
100 | O=C1O[C@H](CO)[C@@H](O)[C@H](O)[C@H]1O | inactive
101 | C[C@@H]1O[C@@H](OC[C@H]2O[C@@H](Oc3c(-c4ccc(O)c(O)c4)oc4cc(O)cc(O)c4c3=O)[C@H](O)[C@@H](O)[C@@H]2O)[C@H](O)[C@H](O)[C@H]1O | inactive
102 | O=S(=O)(O)CCS | inactive
103 | O=C(Oc1ccccc1)c1ccc(O)cc1 | inactive
104 | CC1=CC[C@H]2C[C@@H]1C2(C)C | inactive
105 | O=[N+]([O-])c1cccc(Cl)c1 | inactive
106 | O=C(O)c1cc(-c2ccccc2)nc2ccccc12 | inactive
107 | C=C(C)C(=O)OCCCCCCCCCCCC | inactive
108 | CNC[C@H](O)[C@@H](O)[C@H](O)[C@H](O)CO | inactive
109 | CCCCCCCCCC(=O)O | inactive
110 | CCCCC(CC)COC(C)=O (centres undefined) | inactive
111 | O=[N+]([O-])C(CO)(CO)CO | inactive
112 | CC1=C(/C=C/C(C)=C/C=C/C(C)=C/CO)C(C)(C)CCC1 | inactive
113 | C=C(C#N)C(=O)OCC | inactive
114 | CC(C)(CO)COC(=O)C(C)(C)CO | inactive
